# An excerpt weighted towards active compounds, which were near 1.3% of everything screened.
# TCR activator: Activators of T cell receptors: qHTS campaign; 330,000 tested, under 10 active; Potency, µM (titrated, usually from 9.22 µM), actives largely listed as activators; AID 504894, 2011; primary human leukocytes, anti-CD3, IL-2 HTRF, 48 h
#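 Primary human leukocytes were stimulated with a-CD3 beads plus compounds for 48 hr without co-stimulation; secreted IL-2 was quantified by HTRF using a-IL-2-K (europium cryptate) and a-IL-2-d2, excited at 320nm with acceptor emission read at 665nm.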
# Chronic BCR inh: qHTS Assay to Find Inhibitors of Chronic Active B-Cell Receptor Signaling | AID 493014, 2011 | ABC-DLBCL IkBa-CBG/CBR reporter, luminescence ratio, 4 h | hit rate 0.05% among 340,000 | Potency, µM (highest dose often 46.1 µM), hits mostly inhibitors; active = well fitted inhibition curve with a large enough effect in the signal ratio, with a control signal flat, not every such curve was filed as active; inconclusive = small, poorly fitted or top-dose-only effect, or effect the other way, or a change in a side signal; the % refers to the signal ratio
#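 Doxycycline induced both beetle luciferases in TMD8 lymphoma cells; IKK-driven degradation limits the IkappaBalpha-fused green signal, while red luminescence normalises for cell number and nonspecific effects. Compounds tested up to 46 uM, 4 hrs.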
# BRCA1 expr act: qHTS Assay to Identify Small Molecule Activators of BRCA1 Expression; MCF7-BRCA1-FFLuc reporter, luminescence, 48 h; response scale: scaled: vehicle 0%, 10 µM genistein 100%; Potency, µM (highest dose often 46.1 µM), hits mostly activators; hit rate 1.1% among 380,000; AID 624202, 2012; note: nearly all actives have a fitted effect of over 80% in size
#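 Using MCF7 cells harboring a BRCA1 firefly luciferase reporter, plated 2 h before compound pinning, the screen measured luminescence after 48 h incubation. Responses were normalized to DMSO and 10 microM genistein, then fitted for concentration-effect.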
# Mito fusion yeast: qHTS Assay for Small Molecule Inhibitors of Mitochondrial Division or Activators of Mitochondrial Fusion | Potency, µM (titrated, usually from 46.1 µM), usual class: activators | S. cerevisiae fusion-defective mutant growth rescue, CellTiterGlo 48 h | hit rate 0.23% among 320,000; note: nearly all actives have a fitted effect of over 45% in size
#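 Temperature-sensitive fusion-defective S. cerevisiae (e.g. fzo1-1, mgm1-5) were grown with compound in YPEG medium (3% ethanol, 3% glycerol) for 48 hours at 37C. Growth rescue was measured as viability by CellTiterGlo luminescence after 10 minutes at ambient.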
# PTHR1 agonist: qHTS for PTHR1 Agonists: Primary Screen; HEK293 GP2 PTHR1 cells, GloSensor cAMP luminescence, 1 h; Potency, µM (titrated, usually from 115 µM), most hits filed as activators; hit rate 0.075% among 410,000; AID 743266, 2014; note: nearly all actives have a fitted effect of over 55% in size
# Target sequence (Q03431 whole entry, looked up): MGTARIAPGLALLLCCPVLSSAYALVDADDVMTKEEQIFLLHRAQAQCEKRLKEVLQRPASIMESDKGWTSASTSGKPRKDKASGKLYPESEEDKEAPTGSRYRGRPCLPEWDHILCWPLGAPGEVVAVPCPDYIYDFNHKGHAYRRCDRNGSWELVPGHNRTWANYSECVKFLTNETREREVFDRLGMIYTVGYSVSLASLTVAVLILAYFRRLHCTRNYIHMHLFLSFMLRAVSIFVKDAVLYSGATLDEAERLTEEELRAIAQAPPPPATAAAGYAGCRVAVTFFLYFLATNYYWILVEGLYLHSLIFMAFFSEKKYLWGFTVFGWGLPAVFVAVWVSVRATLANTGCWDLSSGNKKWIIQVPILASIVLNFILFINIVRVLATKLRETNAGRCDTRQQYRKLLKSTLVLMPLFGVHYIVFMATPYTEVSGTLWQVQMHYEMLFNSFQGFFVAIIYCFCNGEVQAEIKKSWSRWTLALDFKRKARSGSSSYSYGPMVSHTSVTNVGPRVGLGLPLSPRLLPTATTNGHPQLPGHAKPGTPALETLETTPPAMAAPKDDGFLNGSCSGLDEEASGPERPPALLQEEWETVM
#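 HEK-293-derived GP2 cells expressing PTHR1 and a GloSensor cAMP reporter, 3,000/well, plated overnight, given luciferin plus IBMX (each 0.5 mM as added) for 1 h at 37 °C, then compound for 1 h at 37 °C. Luminescence was read after 15 min at room temperature.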
# IL2 activator: qHTS of IL-2 Activators | IL-2 activation reporter assay, cell-based qHTS; stimulated with anti-CD3/CD4/CD28 beads; in transgenic mouse T cells | activation, % (series mostly up to about 46 µM) | hit rate 0.065% among 360,000 | AID 652025, 2013; in the data active = activation above about 50%; inconclusive = mostly about 30% to 49%
#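 Using fluorescent plate cytometry, EGFP and DsRed are detected in transgenic mouse T cells stimulated 18 h at 37 degrees C with antibody-coated beads after 60 min compound pretreatment.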
# A number is an active result; 0 = inactive; ? = inconclusive; - = no result shown; ! = a repeat was not active. Unless noted, calls come from the whole dose curve; as a rule, active = well fitted curve in the direction sought with a large enough effect; inconclusive = small, poorly fitted or top-dose-only effect, or another doubt; inactive = no such curve, though single readings can be large; an effect the other way counts as inactive or inconclusive.
SMILES,TCR activator,Chronic BCR inh,BRCA1 expr act,Mito fusion yeast,PTHR1 agonist,IL2 activator
Cc1noc(C)c1S(=O)(=O)Nc1ccc2c(c1)C(=O)N([C@@H](C)CO)C[C@H](C)[C@@H](CN(C)Cc1ccc(C(F)(F)F)cc1)OCCCC[C@H](C)O2,-,-,0,-,0,0
Cc1[nH]c2ccccc2c1C(=O)CNc1ccc(Br)cc1,-,-,0,-,-,-
CCN(CC)CCCNC(=O)CCC(=O)Nc1ccc2nc(N3CCCCC3)cc(C)c2c1,0,?,11.2µM,0,0,0
Cc1nc2c(ccc3nc(NC(=O)Cc4ccccc4)sc32)s1,0,?,0,11.2µM,0,0
O=C(Nc1nccs1)c1ccc(CSc2ccccc2)o1,0,?,2.82µM,0,0,0
COc1cc(S(=O)(=O)N2CCN(Cc3ccc4c(c3)OCO4)CC2)c(C)cc1C,0,?,0,14µM,0,0
O=C(c1cc2cc(Cl)ccc2o1)N1CCCCCC1,0,0,?,0,0,0
Cc1ccc(SCC(=O)Nc2cccc(NC(=O)c3ccco3)c2)cc1,0,?,0,0,0,0
Cc1nc(-c2ccccc2)nn1-c1ccc([N+](=O)[O-])cc1,0,-,5µM,-,0,0
Cc1cccc(NC(=O)C2CCN(S(=O)(=O)c3c(C)c(C)cc(C)c3C)CC2)n1,0,?,0,20µM,0,0
COc1ccc(C2Nc3ccccc3C(=O)N2Cc2ccco2)cc1 (stereo not drawn),-,-,0,-,-,-
CN(C)NC(=O)C12CCC(C)(C(=O)O1)C2(C)C (stereo not drawn),0,0,0,0,0,0
Cc1ccc(-n2c(C)cc(/C=C3\NC(=O)NC3=O)c2C)c(C)c1,0,0,0,0,0,67
COc1ccc2c(c1)sc1ncc(C(=O)NCc3ccc(OC(C)C)cc3)c(=O)n12,-,-,-,-,0,-
COc1ccccc1NC(=O)COc1ccccc1C(=O)c1cnn(-c2ccccc2)c1,0,0,12.6µM,0,0,0
Cc1cccc(NC(=O)c2cc(-c3cc(C)ccc3O)n[nH]2)c1,0,?,1.6µM,0,0,0
O=c1[nH][nH]c(=O)c2c(NS(=O)(=O)c3ccccc3)cccc12,0,0,13µM,0,0,0
Cc1sc2ccccc2[n+]1CCCCBr,-,-,0,-,-,-
CC(=O)c1ccc(NC(=S)NCCc2ccccn2)cc1,0,0,10µM,0,0,0
CCCCc1ccc(-c2csc(/C(C#N)=C/c3ccc(C)o3)n2)cc1,0,0,0,0,0,0
O=C(COC(=O)CN1C(=O)c2ccccc2C1=O)Nc1ccccc1C(F)(F)F,-,-,0,-,0,0
COc1cc2nc(N(C)C)nc(NC3CCN(C)CC3)c2cc1OC,-,-,0,-,-,-
Cc1ccc(NC(=S)N2CCCC2)cc1,0,0,?,0,0,0
COCCCn1c(=N)c(C(=O)NC2CCCC2)cc2c(=O)n3cccc(C)c3nc21,-,-,0,-,0,-
CCc1c(C(=O)NCCc2ccc(N3CCCCC3)cc2)[nH]c2ccc(Cl)cc12,-,-,-,0,-,-
SMILES,TCR activator,Chronic BCR inh,BRCA1 expr act,Mito fusion yeast,PTHR1 agonist,IL2 activator
COc1ccc2ccccc2c1/C=N/NC(=S)NCCN1CCOCC1,0,20µM,0,0,?,0
CSc1ccccc1OCc1cc(C(=O)N2CCSCC2)no1,0,0,4.47µM,0,0,0
COc1cc(OC)cc(C(=O)Nc2ccc3nc4n(c(=O)c3c2)CCCCC4)c1,0,?,4.47µM,0,0,0
CC(C)C(=O)N1c2nc(C(C)C)nn2C2(CCCCC2)[C@@H]2CCCC[C@@H]21,-,-,-,-,0,-
CCOc1ccc(S(=O)(=O)N2CN(c3cccc(C(C)=O)c3)c3nc4ccccc4nc32)cc1,0,0,0,-,0,0
Cn1cc(CCNC(=O)c2ccc3nc(Cc4ccccc4F)oc3c2)cn1,0,?,2.51µM,0,0,0
COc1cc(NC(=O)CCS(=O)(=O)c2ccc3c(c2)n(C)c(=O)c(=O)n3C)cc(OC)c1,0,0,0,0,22µM!,0
Cc1ccc(-c2noc(C3CCCN(C(=O)c4ccccc4)C3)n2)o1 (stereo not drawn),0,0,10µM,0,0,0
COc1ccc(C(=O)NC2CCCc3c2cnn3-c2cc(F)cc(F)c2)c(OC)c1OC (stereo not drawn),0,0,0,11µM,0,0
COc1cc2nc(N3CCCN(C)CC3)nc(NC3CCNCC3)c2cc1OC,-,-,0,-,-,-
Cc1ccc(C(=O)NC(=S)Nc2cccnc2Cl)cc1,0,?,11.2µM,0,0,0
CS(=O)(=O)N1CCc2cc(C(=O)Nc3cccc(F)c3)ccc21,-,-,11.2µM,-,0,-
CC(C)(C)C(=O)OCCNc1nc(-c2cccs2)nc2ccccc12,-,-,0,-,-,-
CCCCN(C(=O)c1ccc(-c2ccc([N+](=O)[O-])cc2)o1)c1c(N)n(CC(C)C)c(=O)[nH]c1=O,0,0,0,0,0,0
N#C/C(=C/c1ccc(N2CCCCC2)cc1)c1cccc(F)c1,0,?,7.9µM,0,0,0
COC(=O)C1C(=O)c2c([nH]c(C(=O)OC3CCCCC3)c2C)CC1C (stereo not drawn),0,0,5.01µM,0,0,0
COc1ccc(/C=C/C(=O)Nc2ccccc2C(=O)O)cc1OC,0,?,0,?,0,0
O=C(COc1ccccc1C(=O)OCC(=O)N1CCOCC1)Nc1ccc(Br)cc1,-,-,0,-,-,-
N=c1c(C(=O)NCc2ccc(F)cc2)cc2c(=O)n3ccccc3nc2n1Cc1cccnc1,0,?,0,0,0,178
CCOC(=O)c1cc(-c2ccccc2)sc1NC(=O)c1ccc(OC)cc1,0,0,0,0,0,0
CC1CCC/C(=N\Nc2ccc(Cl)c(C(=O)O)c2)C1 (stereo not drawn),0,?,5µM,0,0,0
Cc1cc(N2CCN(C)CC2)nc2ccc(NC(=O)c3ccccc3F)cc12,0,0,11µM,0,0,0
O=C(Nc1cccc(NC(=O)c2ccc(-c3ccc(Br)cc3)o2)c1)c1ccccc1,0,0,0,0,?,0
COc1ccc(N2CSC3=C(C#N)C(c4cc(OC)c(OC)cc4OC)CC(=O)N3C2)c(OC)c1 (stereo not drawn),0,0,0,0,0,0
CCOC(=O)c1ccc(NC(=O)C(=O)NCc2ccccn2)cc1,0,0,0,0,0,0
Cc1ccc(CSCc2nc3ccccc3[nH]2)cc1,0,?,0,0,?,0
O=C(CN1CCCCC1)Nc1nc(-c2ccc(F)c(F)c2)cs1,0,0,7.1µM,0,0,0
COc1ccc(NC(=O)CC2CC3CCC2C3)cn1 (stereo not drawn),0,?,12.6µM,0,0,0
Cc1ccc(S(=O)(=O)N2CCCN(c3nc(-c4cccs4)nc4ccccc34)CC2)cc1,-,-,0,-,-,-
CC(=O)Nc1ccc(NC(=O)Oc2ccccc2)cc1,0,0,0,0,0,0

# Screening results from PubChem.
